# Data: PubChem BioAssay (NCATS)
# Inconclusive results are not listed. The source made the active and inactive calls. The call rests on the fitted dose curve; in most records, active means well fitted curve in the direction sought with a large enough effect; inconclusive means small, poorly fitted or top-dose-only effect, or another doubt; inactive means no such curve, though single readings can be large; an effect the other way counts as inactive or inconclusive.
# Target: Aldehyde dehydrogenase, mitochondrial (Homo sapiens) (UniProt P05091)
# Assay: qHTS for Inhibitors of the Aldehyde Dehydrogenase Family (ALDH2) Primary screen (AID 2061308);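 further: plate controls were vehicle for no effect and reference inhibitor for full effect; nearly all actives have a fitted effect of over 55% in size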
# Details: ALDH2 enzyme inhibition qHTS, 1536-well; series mostly up to 56 µM; activity change, negative = inhibition: at the top concentration
Structure (SMILES),"activity change, negative = inhibition",Potency
CCOc1ccc(CCNC(=O)c2cc3ccccc3n2C)cc1OCC,5.13% (inactive),–
Cc1ccc(OCCn2c(CCNC(=O)c3ccc4ccccc4c3)nc3ccccc32)cc1,2.47% (inactive),–
CCOc1ccc(CCNC(=O)c2cccc(C(=O)c3ccccc3)c2)cc1OCC,-8.31% (inactive),–
Cc1ccc(OCCn2c(CCNC(=O)c3ccc(Cl)cc3)nc3ccccc32)cc1,-2.06% (inactive),–
CC(C)c1ccc(NC(=O)c2cccs2)c(-c2nc3ccccc3[nH]c2=O)c1,-1.94% (inactive),–
O=C(Nc1ccc(-n2cncn2)c(C(F)(F)F)c1)Nc1nnc(-c2ccncc2)s1,-2.07% (inactive),–
O=C1NS(=O)(=O)c2cc(Cl)ccc21,1.29% (inactive),–
Cc1ccc(-c2cc(C(=O)Nc3cccc4ccccc34)c3ccccc3n2)cc1C,-3.76% (inactive),–
Cn1nnnc1Sc1ncnc2scc(-c3ccccc3[N+](=O)[O-])c12,4.23% (inactive),–
O=C1CCc2cc(S(=O)(=O)Nc3ccc4ccccc4c3)ccc2N1,-3.1% (inactive),–
CN1CCCC1CCNc1ncnc2ccc(-c3ccc4c(c3)OCO4)cc12 (stereo not given),10.7% (inactive),–
COc1ccnc(NC(=S)N2CCN(c3cccc(C(F)(F)F)n3)CC2)c1,-1.89% (inactive),–
c1nc(NCc2ccc3c(c2)OCO3)c2cc(-c3ccoc3)ccc2n1,-13.6% (inactive),–
COc1cc(C2Nc3ccccc3C(=O)N2Cc2ccccc2)ccc1OCc1ccc(NC(C)=O)cc1 (stereo not given),-15.5% (inactive),–
Cc1ccc(S(=O)(=O)Nc2cnccc2C(=O)Nc2nc(-c3ccc(F)cc3)cs2)cc1,-9.74% (inactive),–
Cc1ccc(C(=O)Oc2ccc(-c3nc4ccccc4[nH]3)cc2)cc1Br,1.65% (inactive),–
Cc1cc2c(s1)c1cnn(Cc3c(F)cccc3C(F)(F)F)c(=O)c1n2C,4.81% (inactive),–
N#Cc1ccc(CSc2nc3ncc(Br)cc3[nH]2)cc1,20% (inactive),–
Cc1nc(CCNc2ncnc3ccc(-c4ccc5c(c4)OCO5)cc23)cs1,4.46% (inactive),–
COc1cc(-c2nc(Nc3ccc(F)c(F)c3)c3ccccc3n2)cc(OC)n1,6.44% (inactive),–

Structure (SMILES),"activity change, negative = inhibition",Potency
O=C(c1ccccc1)N(C(=O)c1ccccc1)c1ncnc2c1C(c1ccccc1)c1c(ccc3ccccc13)O2 (stereo not given),-1.98% (inactive),–
O=C1c2ccccc2C(=O)N1c1noc2ccccc12,-9.83% (inactive),–
NC(=O)c1c(NC(=O)c2ccncn2)sc2c1CCCC2,–,inactive
CC(C)Oc1ccccc1C(=O)Nc1nc(-c2ccccc2)cs1,9.53% (inactive),–
N#Cc1cc(NC(=O)Nc2cccc(-c3ccncc3)n2)ccc1Cl,-14.6% (inactive),–
Nc1ccc2c(c1)C(=O)NS2(=O)=O,2.56% (inactive),–
N#Cc1cccc(NC(=O)Nc2nnc(-c3ccncc3)s2)c1,7.17% (inactive),–
Cc1nc(CNc2ncnc3ccc(-c4oc(-c5ccccc5)nc4C)cc23)cs1,-5.64% (inactive),–
Cc1cc(NC(=O)Nc2nnc(C3CCCCC3)s2)ccc1F,4.51% (inactive),–
O=S1(=O)N=C(N2CCOCC2)c2ccccc21,6.26% (inactive),–
COc1ccc(-c2ccc3ncnc(NCc4nc(C)cs4)c3c2)cc1OC,-2.66% (inactive),–
CN(Cc1nccs1)c1ncnc2ccc(-c3ccc4c(c3)OCO4)cc12,–,inactive
COCCN(CCOC)c1nc(C)nc2c1nc(-c1ccccc1)n2CCN(C)C,7.64% (inactive),–
Cc1ccc(S(=O)(=O)Nc2cnccc2C(=O)Nc2ccc(-n3cncn3)cc2)cc1,-0.132% (inactive),–
Cc1ccc(C[C@H](C(=O)O)N2C(=O)c3ccc(C(=O)O)cc3C2=O)c(C)c1,7.35% (inactive),–
Cc1nnc(-c2cnn(C)c2N)n1CCc1cccs1,1.14% (inactive),–
Oc1ccc(CNc2ccc3ccccc3n2)c2cccnc12,-7.94% (inactive),–
CCNC(=O)C1CCC(C(=O)Nc2ccc([S+](=O)([O-])Nc3nccs3)cc2)CC1 (stereo not given),5.57% (inactive),–
O=[S+]([O-])(c1ccc(OC(F)(F)F)cc1)N1CCN([S+](=O)([O-])c2ccc3c(c2)OCCO3)CC1,1.87% (inactive),–
Cc1ccc(N2CCC(CNc3nc(-c4ccccc4C(C)C)ncc3F)CC2)cn1,-8.38% (inactive),–

# Target: Retinaldehyde dehydrogenase 3 (Homo sapiens) (UniProt P47895)
# Assay: qHTS for Inhibitors of the Aldehyde Dehydrogenase Family (ALDH1A3) Primary screen (AID 2061315);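 further: plate controls were DMSO vehicle for no effect and reference inhibitor for full effect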
# Details: ALDH inhibition qHTS; series mostly up to 56 µM; activity change, negative = inhibition: at the top concentration
Structure (SMILES),"activity change, negative = inhibition",Potency
CCOc1ccc(CCNC(=O)c2cc3ccccc3n2C)cc1OCC,-17% (inactive),–
Cc1ccc(OCCn2c(CCNC(=O)c3ccc4ccccc4c3)nc3ccccc32)cc1,0.419% (inactive),–
CCOc1ccc(CCNC(=O)c2cccc(C(=O)c3ccccc3)c2)cc1OCC,-5.18% (inactive),–
Cc1ccc(OCCn2c(CCNC(=O)c3ccc(Cl)cc3)nc3ccccc32)cc1,5.08% (inactive),–
CC(C)c1ccc(NC(=O)c2cccs2)c(-c2nc3ccccc3[nH]c2=O)c1,-3.88% (inactive),–
O=C(Nc1ccc(-n2cncn2)c(C(F)(F)F)c1)Nc1nnc(-c2ccncc2)s1,-1.91% (inactive),–
O=C1NS(=O)(=O)c2cc(Cl)ccc21,-1.49% (inactive),–
Cc1ccc(-c2cc(C(=O)Nc3cccc4ccccc34)c3ccccc3n2)cc1C,0.649% (inactive),–
Cn1nnnc1Sc1ncnc2scc(-c3ccccc3[N+](=O)[O-])c12,2.77% (inactive),–
O=C1CCc2cc(S(=O)(=O)Nc3ccc4ccccc4c3)ccc2N1,-1.97% (inactive),–
CN1CCCC1CCNc1ncnc2ccc(-c3ccc4c(c3)OCO4)cc12 (stereo not given),-16.5% (inactive),–
COc1ccnc(NC(=S)N2CCN(c3cccc(C(F)(F)F)n3)CC2)c1,24.1% (inactive),–
c1nc(NCc2ccc3c(c2)OCO3)c2cc(-c3ccoc3)ccc2n1,-15% (inactive),–
COc1cc(C2Nc3ccccc3C(=O)N2Cc2ccccc2)ccc1OCc1ccc(NC(C)=O)cc1 (stereo not given),-6.02% (inactive),–
Cc1ccc(S(=O)(=O)Nc2cnccc2C(=O)Nc2nc(-c3ccc(F)cc3)cs2)cc1,25.9% (inactive),–
Cc1ccc(C(=O)Oc2ccc(-c3nc4ccccc4[nH]3)cc2)cc1Br,-0.888% (inactive),–
Cc1cc2c(s1)c1cnn(Cc3c(F)cccc3C(F)(F)F)c(=O)c1n2C,-1.91% (inactive),–
N#Cc1ccc(CSc2nc3ncc(Br)cc3[nH]2)cc1,8.15% (inactive),–
Cc1nc(CCNc2ncnc3ccc(-c4ccc5c(c4)OCO5)cc23)cs1,-0.589% (inactive),–
COc1cc(-c2nc(Nc3ccc(F)c(F)c3)c3ccccc3n2)cc(OC)n1,-10.6% (inactive),–

Structure (SMILES),"activity change, negative = inhibition",Potency
O=C(c1ccccc1)N(C(=O)c1ccccc1)c1ncnc2c1C(c1ccccc1)c1c(ccc3ccccc13)O2 (stereo not given),19.2% (inactive),–
O=C1c2ccccc2C(=O)N1c1noc2ccccc12,6.45% (inactive),–
NC(=O)c1c(NC(=O)c2ccncn2)sc2c1CCCC2,–,inactive
CC(C)Oc1ccccc1C(=O)Nc1nc(-c2ccccc2)cs1,2.61% (inactive),–
N#Cc1cc(NC(=O)Nc2cccc(-c3ccncc3)n2)ccc1Cl,4.28% (inactive),–
Nc1ccc2c(c1)C(=O)NS2(=O)=O,0.971% (inactive),–
N#Cc1cccc(NC(=O)Nc2nnc(-c3ccncc3)s2)c1,4.59% (inactive),–
Cc1nc(CNc2ncnc3ccc(-c4oc(-c5ccccc5)nc4C)cc23)cs1,-9.5% (inactive),–
Cc1cc(NC(=O)Nc2nnc(C3CCCCC3)s2)ccc1F,15.1% (inactive),–
O=S1(=O)N=C(N2CCOCC2)c2ccccc21,-7.66% (inactive),–
COc1ccc(-c2ccc3ncnc(NCc4nc(C)cs4)c3c2)cc1OC,1.98% (inactive),–
CN(Cc1nccs1)c1ncnc2ccc(-c3ccc4c(c3)OCO4)cc12,–,inactive
COCCN(CCOC)c1nc(C)nc2c1nc(-c1ccccc1)n2CCN(C)C,-4.99% (inactive),–
Cc1ccc(S(=O)(=O)Nc2cnccc2C(=O)Nc2ccc(-n3cncn3)cc2)cc1,-20.6% (inactive),–
Cc1ccc(C[C@H](C(=O)O)N2C(=O)c3ccc(C(=O)O)cc3C2=O)c(C)c1,6.7% (inactive),–
Cc1nnc(-c2cnn(C)c2N)n1CCc1cccs1,1.39% (inactive),–
Oc1ccc(CNc2ccc3ccccc3n2)c2cccnc12,-10.6% (inactive),–
CCNC(=O)C1CCC(C(=O)Nc2ccc([S+](=O)([O-])Nc3nccs3)cc2)CC1 (stereo not given),2.11% (inactive),–
O=[S+]([O-])(c1ccc(OC(F)(F)F)cc1)N1CCN([S+](=O)([O-])c2ccc3c(c2)OCCO3)CC1,-11.5% (inactive),–
Cc1ccc(N2CCC(CNc3nc(-c4ccccc4C(C)C)ncc3F)CC2)cn1,-4.43% (inactive),–
